Screening results deposited in PubChem by The Scripps Research Institute Molecular Screening Center.
PP5 inh: PP5 (human) phosphatase inhibition; purified PP5c, OMFP substrate fluorescence; inhibition, % at 6.7 µM; hit rate 0.18% among 320,000; AID 1987;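 active = inhibition above the campaign's mean inhibition across all tested compounds plus 3 SD, cut at about 9.5% in these data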
Target sequence (P53041 whole entry, looked up): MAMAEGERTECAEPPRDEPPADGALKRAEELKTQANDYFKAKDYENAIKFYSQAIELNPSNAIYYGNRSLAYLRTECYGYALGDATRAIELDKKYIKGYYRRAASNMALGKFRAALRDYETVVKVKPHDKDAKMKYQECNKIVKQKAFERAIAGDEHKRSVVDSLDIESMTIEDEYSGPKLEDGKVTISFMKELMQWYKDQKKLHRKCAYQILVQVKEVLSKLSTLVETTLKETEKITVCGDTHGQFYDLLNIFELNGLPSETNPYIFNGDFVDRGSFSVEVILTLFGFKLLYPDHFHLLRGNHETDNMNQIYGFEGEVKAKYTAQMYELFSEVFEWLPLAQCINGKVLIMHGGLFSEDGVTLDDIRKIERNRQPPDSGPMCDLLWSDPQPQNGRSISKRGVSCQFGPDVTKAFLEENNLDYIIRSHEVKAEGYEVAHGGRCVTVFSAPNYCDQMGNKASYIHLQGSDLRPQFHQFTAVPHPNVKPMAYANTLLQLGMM
PAFAH1B2 FP inh: blocks human PAF acetylhydrolase 1b catalytic subunit 2. AID 492953. inhibition, % at 3.39 µM. hit rate 1.2% among 340,000. P68402. recombinant PAFAH1B2, FP-rhodamine activity probe, fluorescence polarization;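 active = inhibition above the mean of all tested compounds plus 3 SD, cut at about 24% in these data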
PAFAH1B3 inh: inhibitors of human PAFAH1B3. inhibition, % at 3.39 µM. hit rate 0.28% among 340,000. recombinant PAFAH1B3, FP-rhodamine probe, fluorescence polarization. Q15102;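 active = inhibition above the screen-wide average of all tested compounds plus 3 SD, cut at about 25% in these data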
pPAFAH inh: pPAFAH (human) enzyme inhibition; Q13093; recombinant pPAFAH, FP-rhodamine probe fluorescence polarization; inhibition, % at 3.39 µM; hit rate 1.5% among 330,000;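 active = inhibition above the mean inhibition across the screen plus 3 SD, cut at about 25% in these data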;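 also: inhibitors block binding of the rhodamine activity-based probe so polarization drops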
PAFAH2 FP inh: inhibitors of human PAFAH2. Q99487. recombinant PAFAH2, FP-rhodamine activity probe, fluorescence polarization. hit rate 0.99% among 340,000. inhibition, % at 3.39 µM;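 active = inhibition above the mean over all tested compounds plus 3 SD, cut at about 30% in these data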;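 also: inhibitors block probe labeling of enzyme so polarization drops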
PP1 counter: blocks human PP1-alpha phosphatase, a PP5 counter-screen. AID 2235. inhibition, % at 6.7 µM. hit rate 0.9% among 320,000. purified PP1alpha, OMFP fluorescence. P62136;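 active = inhibition above the mean inhibition of all tested compounds plus 3 SD, computed separately for each screening campaign, cut at about 15% in these data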
pPAFAH FP conf: pPAFAH (human) inhibition, confirmed; shares compounds with pPAFAH inh; recombinant pPAFAH, FP-Rh probe fluorescence polarization; inhibition, % at 3.39 µM; hit rate 72% among 2,300;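 active = mean inhibition of the triplicate above the hit cutoff set for the earlier primary screen, cut at about 25% in these data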
A number is an active result; – = inactive; · = no result given. Rows were chosen to be rich in hits. Some 3.4% of all compounds tested hit in one or more screens of this group.

SMILES	PP5 inh	PAFAH1B2 FP inh	PAFAH1B3 inh	pPAFAH inh	PAFAH2 FP inh	PP1 counter	pPAFAH FP conf
O=[N+]([O-])c1ccc(O)c([N+](=O)[O-])c1	–	–	–	–	–	–	·
CCN(CCO)c1ccc(N=Cc2c(O)n(C)c(=S)[nH]c2=O)cc1	–	·	·	37	·	–	–
N#Cc1ccccc1Cn1cc(C(=O)c2cccs2)c2ccccc21	–	–	–	72	–	–	75
CC[C@H](C)/C=C(C)/C=C/C1=CC2=C(Cl)C(=O)[C@@](C)(OC(C)=O)C(=O)C2=CO1	–	–	–	79	45	–	79
CNc1ccc2oc(C[C@H]3O[C@@]4(CC[C@H]3C)O[C@H]([C@H](C)C(=O)c3ccc[nH]3)[C@H](C)C[C@H]4C)nc2c1C(=O)O	–	–	–	38	–	17	–
CCOP(=O)(NC(C)C)Oc1ccc(SC)c(C)c1 (stereo unspecified)	·	–	–	·	–	·	·
O=C(C1CC(c2ccc(F)cc2)=NO1)N1CCC2(CC1)OCCO2 (stereo unspecified)	–	–	–	–	–	–	·
O=C(c1cccs1)c1cn(Cc2ccccc2Cl)c2ccccc12	–	–	–	71	–	–	71
O=C(COC(=O)Cc1ccccc1)Nc1ccc(SC(F)F)cc1	–	–	–	36	–	–	29
COC(=O)C1=C(C(=O)OC)SC2(S1)C(C(=O)OC)=C(C(=O)OC)Sc1c2ssc1=O	·	–	–	·	–	·	·
NC(=O)Cn1cc(C(=O)c2ccccc2)c2ccccc21	–	–	–	–	–	–	·
C=CCCC1(CC(C)C)C(=O)NC(=S)NC1=O	·	–	–	·	–	·	·
O=[N+]([O-])c1cc(O)c(O)c([N+](=O)[O-])c1	–	–	–	37	37	–	70
CN1C[C@H](CO)C[C@@H]2c3cccc4[nH]cc(c34)C[C@H]21	–	–	–	–	–	–	·
COC1C(O)C(C)OC(OC2C(Oc3cccc4c(O)c5c(=O)oc6ccc(C)c7c(=O)oc(c34)c5c67)OC(C)C(O)C2O)C1O (stereo unspecified)	·	–	–	·	–	·	·
CCN(CC)c1ccc(N=Cc2c(O)n(-c3cc(OC)ccc3OC)c(=O)[nH]c2=O)cc1	–	–	–	38	–	–	–
Oc1c(Br)cc(Br)cc1Br	–	–	–	–	–	–	·
CNc1ccc2nc3ccccc3[n+](C)c2c1	–	99	100	88	108	–	81
CCN(CCCl)c1cc(CN(C)C)cc(NC(=O)c2ccc(C(=O)Nc3cc(CN(C)C)cc(N(CC)CCCl)c3)cc2)c1	·	–	–	·	–	·	·
CCN(CC)c1ccc(N=Cc2c(O)n(Cc3ccco3)c(=O)[nH]c2=O)cc1	–	–	–	46	–	–	–
Cc1ccc2c(c1)=C/C(=C\c1c(O)[nH]c(=S)[nH]c1=O)C(=O)N=2	–	·	·	–	·	–	·
C[n+]1c2ccccc2nc2ccc(NCCO)cc21	–	72	82	72	83	–	58
O=C(C1CC(c2ccc(Cl)c(Cl)c2)=NO1)N1CCC2(CC1)OCCO2 (stereo unspecified)	–	–	–	61	41	–	50
CC(C)(O)/C=C/C(=O)C(C)(O)C1C(O)CC2(C)C3CC=C4C(C=C(O)C(=O)C4(C)C)C3(C)C(=O)CC12C (stereo unspecified)	·	–	–	·	–	·	·
CC(=O)NC1=C(N2CC2C)C(=O)C(NC(C)=O)=C(N2CC2C)C1=O (stereo unspecified)	·	–	–	·	–	·	·
SMILES	PP5 inh	PAFAH1B2 FP inh	PAFAH1B3 inh	pPAFAH inh	PAFAH2 FP inh	PP1 counter	pPAFAH FP conf
O=C(COC(=O)Cc1ccccc1)Nc1cc(S(=O)(=O)N2CCOCC2)ccc1N1CCCC1	–	–	–	39	–	–	39
CNC(=O)Oc1ccccc1C1CCCCC1	·	–	–	·	–	·	·
CN(C)C(=O)Oc1noc2cc(Cl)ccc12	–	–	–	43	41	–	52
N#Cc1ccccc1Cn1cc(C(=O)c2ccccc2F)c2ccccc21	–	–	–	72	–	–	79
C/C(=N\NC(=O)c1ccncc1)c1c(O)n(Cc2ccccc2)c(=O)[nH]c1=O	–	–	–	–	–	–	·
COc1ccc(-n2c(/C=C/c3ccc(O)c(O)c3)nc3ccccc3c2=O)cc1	–	–	–	37	–	–	46
Cc1cccc(N2C(=O)/C(=C/c3ccc(CN(CCC#N)S(C)(=O)=O)o3)C(=O)NC2=S)c1	–	–	–	–	–	–	·
CN(C)C(=O)Oc1c(Cl)cc(Cl)c2cccnc12	–	–	–	–	–	–	·
